# From PubChem BioAssay
# Residues, ends and D or L forms follow the SMILES beside them. *: point of attachment. Cbz = O=C(OCc1ccccc1)*; CH2Cl = ClC*
# Key:
# [1] = target: Tumor necrosis factor receptor superfamily member 10B (Homo sapiens) (UniProt O14763); assay: caspase-8 TRAIL sensitization, hit retest, confirmation, cell-based, NB7+caspase-8, with/without TRAIL, luminescence panel (AID 651596); details: NB7 neuroblastoma + caspase-8, TRAIL sensitization, luminescence viability, with TRAIL, mean of runs, at 10 µM, stronger effect = higher value
# [2] = as above; details: NB7 neuroblastoma + caspase-8, without TRAIL, luminescence viability, without TRAIL, mean of runs, at 10 µM
# Sequence of Tumor necrosis factor receptor superfamily member 10B (Homo sapiens) (O14763 whole entry, looked up): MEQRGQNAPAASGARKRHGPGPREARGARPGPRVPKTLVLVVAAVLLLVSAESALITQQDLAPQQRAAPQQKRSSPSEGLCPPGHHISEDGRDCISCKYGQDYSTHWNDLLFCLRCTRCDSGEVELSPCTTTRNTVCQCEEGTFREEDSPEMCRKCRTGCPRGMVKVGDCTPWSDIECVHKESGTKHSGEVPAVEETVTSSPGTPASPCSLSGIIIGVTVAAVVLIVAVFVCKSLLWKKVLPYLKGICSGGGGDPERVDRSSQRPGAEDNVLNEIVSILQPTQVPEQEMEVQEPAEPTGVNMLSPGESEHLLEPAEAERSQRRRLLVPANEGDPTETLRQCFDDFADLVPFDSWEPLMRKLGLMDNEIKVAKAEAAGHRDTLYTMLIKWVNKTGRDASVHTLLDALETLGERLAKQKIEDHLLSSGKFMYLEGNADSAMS
SMILES,activity [1],activity [2]
Nc1nn2cc(-c3ccc(Br)cc3)nc2c2ccccc12,53.9%,47.2%
CN(C)c1ccc(-c2nc3ccccc3n2C)cc1,92.3%,89.8%
Cn1c(-c2ccccc2)c(C(=O)CCl)c2ccccc21,99.2%,99.2%
COc1ccccc1NC(=O)Nc1ccc2c(c1)nc(C)n2C,77%,73.8%
CNC[C@H](Cc1ccccc1)NC[C@@H](Cc1cccc2ccccc12)NCCc1ccc(C)cc1,95.4%,99.1%
COc1oc(C(=O)NC2CCCCC2)c(-c2ccc(Cl)cc2)c1S(=O)(=O)c1ccccc1,97.8%,96.8%
COc1ccccc1NC(=O)c1nc(S(=O)(=O)Cc2ccccc2)ncc1Cl,90.7%,99.2%
N=c1cc(C2(O)CCCCC2)n2c(nc3ccccc32)s1,93.5%,89%
CC(C)(C)c1ccc2c(c1)OC(C(=O)N/N=C\c1ccc[nH]1)CO2 (stereo unspecified),26.6%,43.6%
CCOC(=O)c1cccc(N2C(N)=NC(N)=NC2(C)C)c1,52.6%,69.5%
Cc1ccc(C)c(C(=O)O/N=C(\N)c2ccc(Br)cc2)c1,80.1%,78.7%
COc1ccc(-c2cc(-c3ccccc3)c(C#N)c(S(C)(=O)=O)n2)cc1,79.3%,96.9%
O=C(CCl)N(c1ccccc1)c1ccccc1,99.2%,99%
COc1ccc2nc(-c3ccccc3)[nH]c2c1,57.3%,65.5%
CCOc1ccc(OCc2cccc(C(=O)N3CCOCC3)c2)cc1,58.8%,55.5%
COc1cc2sc3ccc(-c4ccc(CN5CCOCC5)cc4)cc3c(=O)c2cc1OC,46.9%,41.8%
CCCCCc1cc(=O)oc2c(C(CCN3CCCC3)c3cc(OC)c(OC)c(OC)c3)c(OC)cc(OC)c12 (stereo unspecified),28.4%,69.4%
O=[N+]([O-])c1c(Nc2cccc(O)c2)cc(Cl)c2nonc12,97%,99.5%
C=C1C(=O)c2sccc2C(c2ccc(OC)c(OC)c2)C1COC(C)=O (stereo unspecified),98.2%,99.2%
Cc1ccc(NC2=Nc3ccccc3CS2)cc1,57.4%,38%
CC(C)(C)NCCC(O)c1cc(C(F)(F)F)nc2c(C(F)(F)F)cccc12 (stereo unspecified),97.5%,96.7%
O=C(Nc1ccc2c(c1)CCC2)c1ccccc1F,30.3%,36.4%

SMILES,activity [1],activity [2]
COc1ccc(C(=O)O/N=C(\N)c2ccccn2)c(OC)c1,75.5%,83.2%
CCOC(=O)CSc1nc2cc(OC)ccc2cc1C#N,74.7%,80.4%
CCCc1ccc(-c2cc(C(=O)Nc3ccc([N+](=O)[O-])cn3)c3ccccc3n2)cc1,43.2%,33.6%
O=C(/C=C/NNC(=O)c1ccccc1)c1ccc([N+](=O)[O-])cc1,21.4%,20%
CCOC(=O)c1cnc(-n2nc(C)cc2C)nc1N(C)C,55.4%,52.1%
O=C(Nc1ccc2c(c1)OCCO2)C(=O)c1c[nH]c2ccccc12,83.2%,90.5%
COc1ccccc1C=NN=C(NN=Cc1ccccc1OC)NN=Cc1ccccc1OC,78%,65.6%
C=CCOc1ccc(/C=C/C(C)=N\O)cc1,57.2%,71.7%
CCOc1ccc(NC(=O)Nc2cccnc2)cc1,55.2%,40.9%
O=C(CC1SC(=O)N(Cc2cccc3ccccc23)C1=O)Nc1nccs1 (stereo unspecified),33%,74.3%
COc1ccccc1C(CNc1ccc(S(=O)(=O)N2CCCC2)cc1[N+](=O)[O-])N(C)C (stereo unspecified),52.1%,55.8%
Oc1cccc2ccc(Nc3ccccn3)nc12,88.8%,95.5%
CC(C)CC(NC(=O)OCc1ccccc1)C(=O)NC(Cc1ccccc1)C(=O)CCl (stereo not drawn) (Cbz-Leu-Phe-CH2Cl; configuration not given here),62.3%,98%
Cc1cc(O)c(C(=O)/C=C/c2ccc(Cl)cc2)c(=O)o1,83.4%,79.5%
Fc1ccc(-c2cnn3c(-c4cccs4)ccnc23)cc1,61.2%,59.4%
C[C@H](CO)N1C[C@H](C)[C@@H](CN(C)C(=O)NC2CCCCC2)Oc2c(NS(=O)(=O)c3ccccc3)cccc2C1=O,-8.07%,1.05%
CC(C)c1ccc2c(c1)CC[C@H]1[C@](C)(CN)CCC[C@]21C,33.8%,97.2%
O=C(c1ccccc1)n1c(=S)nc2ccccn21,86.2%,85.5%
CCOC(=O)C1=C(C)OC(=Cc2ccc(OC)cc2)C1=O,70.6%,70%
Cc1cc(C(=O)COC(=O)c2cccnc2Cl)c(C)n1C,62.8%,40.4%
CC1Oc2ccccc2C=C1/C=N/NC(=O)c1ccccc1O (stereo unspecified),46.1%,44.9%
